CIT2 TOR yeast: modulators of CIT2-GFP expression in yeast, primary screen, S. cerevisiae, GFP fusion, multiplex flow cytometry, MLPCN library | S. cerevisiae CIT2-GFP strain, 3 h; 100 means same as DMSO wells | GFP response vs DMSO, % at 10 µM | 320,000 compounds, 0.065% hits;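 active = GFP response relative to DMSO above a set limit, near the screen mean plus 3 SD, cut at about 150% in these data; inconclusive = Fewer than 70 cells measured for a yeast strain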;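 also: ratio of well median GFP fluorescence to mean of DMSO wells on the plate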
RPL19A TOR yeast: RPL19A-GFP expression modulators in yeast, primary screen, cell-based, S. cerevisiae, multiplex flow cytometry, MLPCN; percent response vs DMSO, % at 10 µM; 330,000 compounds, 0.3% hits; S. cerevisiae RPL19A-GFP strain, 3 h; stronger effect = lower value;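 active = percent response vs DMSO below 50%; inconclusive = fewer than 70 events counted for the yeast strain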;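 also: median channel GFP fluorescence of the barcoded RPL19A-GFP strain; ratio of sample median GFP to plate DMSO average so 100% = DMSO; lower means less RPL19A-GFP as with rapamycin TOR inhibition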
LAP4-GFP MLPCN: modulators of LAP4-GFP expression in yeast, primary screen, S. cerevisiae, multiplex flow cytometry, MLPCN library | 3 h; median GFP as percent of DMSO wells | 320,000 compounds, 0.34% hits | GFP response vs DMSO, % at 10 µM | AID 2023, 2009;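 active = GFP response vs DMSO above a set limit, about the screen mean plus 3 SD, cut at about 150% in these data; inconclusive = under 70 cell events counted for the yeast strain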
MEP2 TOR yeast: modulators of MEP2-GFP levels in yeast, primary screen, S. cerevisiae, multiplex flow cytometry, MLPCN library; S. cerevisiae MEP2-GFP strain, 3 h; 100% = DMSO control level; GFP response vs DMSO, % at 10 µM; 330,000 compounds, 0.51% hits; AID 2016, 2009;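 active = GFP response versus DMSO above a set limit, roughly screen mean plus 3 SD, cut at about 180% in these data; inconclusive = fewer than 70 cells counted for a yeast strain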;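 also: median GFP fluorescence of the barcode-gated MEP2-GFP cells per well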
AGP1 TOR yeast: modulators of AGP1-GFP expression in yeast TOR pathway, primary screen, cell-based, multiplex flow cytometry, S. cerevisiae, MLPCN library; 3 h; GFP as percent of DMSO wells; GFP response vs DMSO, % at 10 µM; 320,000 compounds, 0.02% hits; AID 2066, 2009;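 active = GFP response relative to DMSO above a set limit, near screen average plus 3 SD, cut at about 150% in these data; inconclusive = fewer than 70 cells counted for the yeast strain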;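 also: median GFP channel fluorescence of the gated AGP1 strain per well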
Starred values were filed as active, the others as inactive; [ ] = remark or other dose. This is a sample that favours compounds with a hit; in the whole collection about 0.93% have one here.

For O=C(ONC1=NCCCCC1)c1c(F)cccc1F the results were CIT2 TOR yeast 113, RPL19A TOR yeast 100, LAP4-GFP MLPCN 115, MEP2 TOR yeast 96 and AGP1 TOR yeast 74.
O=C(CSCCc1ccccn1)Nc1cccnc1 was read as CIT2 TOR yeast inconclusive, RPL19A TOR yeast 40*[may fluoresce violet], LAP4-GFP MLPCN inconclusive, MEP2 TOR yeast inconclusive and AGP1 TOR yeast inconclusive.
CC(C)[C@H](NC(=O)c1ccccc1)C(=O)NC1=NCCS1 was read as CIT2 TOR yeast 110, RPL19A TOR yeast 102, LAP4-GFP MLPCN 95, MEP2 TOR yeast 106 and AGP1 TOR yeast 103.
O=C(CSc1nnc(-c2ccccc2)o1)N1CCCC1 was read as CIT2 TOR yeast inconclusive, RPL19A TOR yeast 39*[may fluoresce violet], LAP4-GFP MLPCN 68, MEP2 TOR yeast 180*[may fluoresce violet] and AGP1 TOR yeast inconclusive.
For O=C(CSc1ccc(-c2ccccn2)nn1)N1CCCCC1 the results were CIT2 TOR yeast 74, RPL19A TOR yeast 95, LAP4-GFP MLPCN 217*, MEP2 TOR yeast 94 and AGP1 TOR yeast 90.
O=c1oc(Nc2cccc(Cl)c2)nc2ccccc12 was read as CIT2 TOR yeast 97, RPL19A TOR yeast 95, LAP4-GFP MLPCN 107, MEP2 TOR yeast 101 and AGP1 TOR yeast 99.
For O=C(NCC1CCCO1)c1ccc(Br)c(S(=O)(=O)N2CCOCC2)c1 (centres undefined) the results were CIT2 TOR yeast active[may fluoresce green], RPL19A TOR yeast 775, LAP4-GFP MLPCN active[may fluoresce green], MEP2 TOR yeast active[may fluoresce green] and AGP1 TOR yeast 786*[may fluoresce green].
For COc1ccccc1N1CCN(C(=O)c2cccc(S(=O)(=O)Nc3ccccc3F)c2)CC1 the results were CIT2 TOR yeast 109, RPL19A TOR yeast 98, LAP4-GFP MLPCN 102, MEP2 TOR yeast 100 and AGP1 TOR yeast 109.
For Cc1ccc(S(=O)(=O)CC(=O)Nc2ccc(S(=O)(=O)Nc3ccccn3)cc2)cc1 the results were CIT2 TOR yeast 85, RPL19A TOR yeast 86, LAP4-GFP MLPCN 105, MEP2 TOR yeast 82 and AGP1 TOR yeast 92.
For Cc1ccc(C(=O)Nc2ccc(S(=O)(=O)N3CCOCC3)cc2)cc1Br the results were CIT2 TOR yeast 89, RPL19A TOR yeast 98, LAP4-GFP MLPCN 121, MEP2 TOR yeast 111 and AGP1 TOR yeast 102.
`CCC(CC)C(=O)NCc1ccc(OC)cc1` gave CIT2 TOR yeast 101, RPL19A TOR yeast 102, LAP4-GFP MLPCN 110, MEP2 TOR yeast 111 and AGP1 TOR yeast 110.
For O=C(CCn1cnc2ccccc2c1=O)Nc1cccc(Cl)c1Cl the results were CIT2 TOR yeast 91, RPL19A TOR yeast 94, LAP4-GFP MLPCN 118, MEP2 TOR yeast 97 and AGP1 TOR yeast 98.
`COC(=O)Cc1csc(Nc2ccc(F)c(Cl)c2)n1` gave CIT2 TOR yeast 80, RPL19A TOR yeast 76, LAP4-GFP MLPCN 196*, MEP2 TOR yeast 90 and AGP1 TOR yeast 71.
For COc1ccccc1NC(=O)CC(=O)Nc1ccccc1OC the results were CIT2 TOR yeast 100, RPL19A TOR yeast 103, LAP4-GFP MLPCN 89, MEP2 TOR yeast 101 and AGP1 TOR yeast 97.
Cc1ccc([N+](=O)[O-])cc1N=C1C(=O)Nc2ccccc21 was read as CIT2 TOR yeast inconclusive, RPL19A TOR yeast 55, LAP4-GFP MLPCN 68, MEP2 TOR yeast 616*[may fluoresce violet] and AGP1 TOR yeast inconclusive.
For Cc1cc(NC(=O)CSc2nc3c(C)c(C)ccc3cc2C)no1 the results were CIT2 TOR yeast 115, RPL19A TOR yeast 98, LAP4-GFP MLPCN 99, MEP2 TOR yeast 95 and AGP1 TOR yeast 94.
For O=C1Nc2ccc(Br)cc2C1(O)Cc1ccncc1 (centres undefined) the results were CIT2 TOR yeast inconclusive, RPL19A TOR yeast 16*[may fluoresce violet], LAP4-GFP MLPCN 112, MEP2 TOR yeast 438*[may fluoresce violet] and AGP1 TOR yeast inconclusive.
`CN(C(=O)Cn1cnc([N+](=O)[O-])n1)C1CCCCC1` gave CIT2 TOR yeast inconclusive, RPL19A TOR yeast inconclusive, LAP4-GFP MLPCN 87, MEP2 TOR yeast 212*[may fluoresce red and violet] and AGP1 TOR yeast inconclusive.
CCC(C)(C)NC(=O)C(c1ccncc1)N(Cc1cccs1)C(=O)Cn1nnc2ccccc21 (centres undefined) was read as CIT2 TOR yeast inconclusive, RPL19A TOR yeast 31*[may fluoresce violet], LAP4-GFP MLPCN 73, MEP2 TOR yeast 253*[may fluoresce violet] and AGP1 TOR yeast inconclusive.
Screening CCN(CC)c1ccc(NC(=O)COC(=O)c2cccs2)cc1 returned CIT2 TOR yeast inconclusive, RPL19A TOR yeast 16*[may fluoresce violet], LAP4-GFP MLPCN 136, MEP2 TOR yeast 243*[may fluoresce violet] and AGP1 TOR yeast inconclusive.
CCCCN(C)C(=O)c1nc2ccccn2c1CN1CCSCC1 was read as CIT2 TOR yeast 95, RPL19A TOR yeast 105, LAP4-GFP MLPCN 94, MEP2 TOR yeast 104 and AGP1 TOR yeast 102.
For CC(C)N1CCN(Cc2ccc(Sc3nncn3C)o2)CC1CCO (centres undefined) the results were CIT2 TOR yeast 89, RPL19A TOR yeast 93, LAP4-GFP MLPCN 89, MEP2 TOR yeast 97 and AGP1 TOR yeast 92.
For O=C(Nc1ccccc1N1CCOCC1)c1ccccc1[N+](=O)[O-] the results were CIT2 TOR yeast inconclusive, RPL19A TOR yeast 19*[may fluoresce violet], LAP4-GFP MLPCN inconclusive, MEP2 TOR yeast inconclusive and AGP1 TOR yeast inconclusive.
For CCOC(=O)C1=C(c2ccccc2)NC(=S)NC1c1cc([N+](=O)[O-])ccc1OC (centres undefined) the results were CIT2 TOR yeast 116, LAP4-GFP MLPCN 92, MEP2 TOR yeast 272* and AGP1 TOR yeast 27.
For O=C1ON=C(c2ccccc2)/C1=C/c1ccc(O)c(O)c1 the results were CIT2 TOR yeast 111, RPL19A TOR yeast 90, LAP4-GFP MLPCN 136, MEP2 TOR yeast 97 and AGP1 TOR yeast 91.
Screening Cc1ccc(S(=O)(=O)CC(=O)Nc2ccccn2)cc1 returned CIT2 TOR yeast inconclusive, RPL19A TOR yeast 28*[may fluoresce violet], LAP4-GFP MLPCN 84, MEP2 TOR yeast 233*[may fluoresce violet] and AGP1 TOR yeast inconclusive.
CC1=NN(c2ccccc2)C(=O)/C1=C/c1cccc(C)c1 was read as CIT2 TOR yeast 100, RPL19A TOR yeast 107, LAP4-GFP MLPCN 101, MEP2 TOR yeast 101 and AGP1 TOR yeast 93.
Screening Cc1cc(C)n(C(=O)/C=C/c2cccs2)n1 returned CIT2 TOR yeast inconclusive, RPL19A TOR yeast 54, LAP4-GFP MLPCN 86, MEP2 TOR yeast 211*[may fluoresce violet] and AGP1 TOR yeast inconclusive.
CC(C)(O)CNC(=O)Nc1ccc(Cl)c(Cl)c1 was read as CIT2 TOR yeast inconclusive, RPL19A TOR yeast 30*[may fluoresce violet], LAP4-GFP MLPCN 74, MEP2 TOR yeast 164 and AGP1 TOR yeast inconclusive.
